High-throughput results: PubChem, several laboratories
Hits are enriched below; roughly 4.2% of the tested compounds scored in any of these assays.
NALP1 inh: blocks the NALP1 inflammasome reconstituted in yeast | S. cerevisiae NALP1/ASC/caspase-1 growth, X-gal OD620, 72 h | inhibition, % at 10 µM | 280,000 compounds, 0.61% hits | AID 2071; in the data active = inhibition mostly above about 24%, no sharp cut-off; inactive = mostly below about 32%
NLRP3 yeast inh: inhibitors of NALP3 inflammasome in yeast. Yeast reconstituted NLRP3/ASC/caspase-1, beta-gal luminescence, 24 h. inhibition, % at 10 µM. 330,000 compounds, 0.39% hits. AID 2825;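 active = inhibition of 50% or more; inactive = inhibition below 50%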;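 also: plate controls were induced DMSO wells for no effect and uninduced yeast grown without galactose for full effect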
tim10-1 inh: growth inhibitors of tim10-1 mutant yeast | inhibition, % at 20 µM | 330,000 compounds, 2.2% hits | S. cerevisiae tim10-1 ts strain growth, BacTiter-Glo, 24 h;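 active = inhibition of at least 40%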;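 also: mutant grown at 25 °C; 0% = DMSO wells with yeast and 100% = wells holding no yeast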
PfHsp90 set2: reduces growth (ATP signal) of yeast expressing P. falciparum Hsp90; inhibition, % at 9.4 µM; 310,000 compounds, 0.32% hits; S. cerevisiae expressing PfHsp90, BacTiter-Glo ATP, 48 h; yeast lacking PDR1 and PDR3 efflux regulators;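 active = every replicate shows inhibition above about 80%, whatever the replicate mean, limit read from the data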;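 also: 0% = DMSO neutral controls and 100% = 20 µM radicicol positive controls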
tim23-1 inh: inhibits growth of tim23-1 mutant yeast; AID 463212; inhibition, % at 20 µM; S. cerevisiae tim23-1 growth, BacTiter-Glo luminescence, 24 h; 330,000 compounds, 1.3% hits;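 active = growth inhibition of the mutant yeast at or above 50%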;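 also: temperature-sensitive mutant grown at 25 °C; plate controls were DMSO-treated mutant yeast for no effect and medium wells lacking yeast for full effect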
TIM10 inh: TIM10 yeast growth inhibition; S. cerevisiae TIM10 strain growth, BacTiter-Glo luminescence, 24 h; inhibition, % at 10 µM; 330,000 compounds, 1.4% hits; AID 463195;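 active = inhibition of 40% or more at the single tested concentration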;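 also: wild-type TIM10 isogenic control strain grown at permissive 25 °C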
NALP3 yeast conf: NALP3 inhibition confirmation in yeast; inhibition, % at 10 µM; shares compounds with NLRP3 yeast inh; 1,300 compounds, 81% hits; yeast expressing human NALP3, luminescence; in the data active = inhibition above about 48%
Casp1-ASC yeast: caspase-1-ASC yeast counter-screen hit. shares compounds with NLRP3 yeast inh. yeast expressing Caspase-1-ASC, luminescence counter screen. inhibition, % at 10 µM. 1,000 compounds, 66% hits. AID 488784
NALP3 retest: yeast NALP3 inhibition, confirmed on retest. AID 488794. inhibition, % at 10 µM. 1,000 compounds, 53% hits. shares compounds with NLRP3 yeast inh. yeast expressing human NALP3, luminescence read-out
tim10-1 conf: confirmation of tim10-1 mutant yeast growth inhibitors; shares compounds with tim10-1 inh; S. cerevisiae tim10-1 ts strain growth, BacTiter-Glo, 24 h; inhibition, % at 20 µM; 7,400 compounds, 56% hits; AID 463213;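 active = inhibition of yeast growth at or above a set limit in either of two repeat tests at 20 µM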;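 also: tim10-1 mutant grown at permissive 25 °C to find synthetic lethal compounds; 0% = DMSO yeast wells and 100% = medium wells without yeast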
tim10 confirm: TIM10 yeast growth inhibition, confirmed; shares compounds with TIM10 inh; S. cerevisiae tim10 strain growth, BacTiter-Glo luminescence, 24 h; inhibition, % at 10 µM; 4,600 compounds, 63% hits;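 active = inhibition of yeast growth at or above a set limit in either of two replicates at 10 µM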;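 also: this counterscreen used the strain with wild-type TIM10; 0% = yeast with DMSO and 100% = medium wells lacking yeast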
tim23-1 confirm: confirmation of tim23-1 mutant yeast growth inhibitors | shares compounds with tim23-1 inh | S. cerevisiae tim23-1 growth, BacTiter-Glo luminescence, 24 h | inhibition, % at 20 µM | 4,400 compounds, 83% hits;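 active = inhibition above about 39% in either of two replicate wells at 20 µM, limit read from the data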;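 also: temperature-sensitive tim23-1 mutant grown at 25 °C; 0% = DMSO wells with yeast and 100% = medium wells without yeast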
Active calls of the source: *; . = no result given. Rule as the data show it, unless noted: active = inhibition above about 50%; inactive = the rest.

SMILES	NALP1 inh	NLRP3 yeast inh	tim10-1 inh	PfHsp90 set2	tim23-1 inh	TIM10 inh	NALP3 yeast conf	Casp1-ASC yeast	NALP3 retest	tim10-1 conf	tim10 confirm	others
CC(C)(C)c1csc(NC(=O)c2ccccc2O)n1	14	55*	84*	-28	89*	67*	55*	59*	49	84*	72*	tim23-1 confirm=92*
Cc1cc(C)c(C(=O)/C=C/C=C/c2ccccc2)c(=O)[nH]1	12	12	27	33	21	30	.	.	.	.	.
Nc1nc(N)c2[nH]c(=S)[nH]c2n1	.	.	.	23	.	.	.	.	.	.	.
COc1cccc(NC(=O)c2ccccc2)c1	.	53*	12	3	57*	30	72*	49	54*	.	.	tim23-1 confirm=64*
COc1ccc2[nH]c3c(C)c4ccncc4c(C)c3c2c1	55*	89*	58*	12	50*	59*	96*	99*	91*	26	71*	tim23-1 confirm=69*
COc1ccccc1C(CNC(=O)c1cccc(NS(=O)(=O)c2ccc(C)c(F)c2)c1)N1CCCC1 (stereo not given)	.	17	9	18	10	2	.	.	.	.	.
CCOC(=O)C(Cc1ccc(NC(C)=O)cc1)N1C(=O)c2ccccc2C1=O (stereo not given)	.	6	18	5	24	-1	.	.	.	.	.
COc1ccc(CNC(=S)N/N=C/c2ccc(O)c(OC)c2)cc1	2	-3	2	-45	31	38	.	.	.	.	.
Cc1nc2ccc(C(C(F)(F)F)(C(F)(F)F)C(F)(F)F)cc2[nH]1	40*	95*	30	4	59*	35	90*	89*	80*	.	.	tim23-1 confirm=66*
O=Nc1c(-c2c(O)[nH]c3cc(Br)ccc23)[nH]c2ccccc12	18	67*	9	5	51*	32	71*	56*	64*	.	.	tim23-1 confirm=57*
COc1cccc(/C=C/C(=O)NCc2cn3cc(Cl)ccc3n2)c1	-26	5	-8	0	-7	12	.	.	.	.	.
CCCCCCCn1c(=O)c(C(=O)OC)c(N)c2ccccc21	10	68*	28	1	53*	13	61*	93*	84*	.	.	tim23-1 confirm=50*
O=C(NC(=S)Nc1ccccc1Br)C1CCCCC1	.	53*	27	-36	56*	39	47	59*	34	.	.	tim23-1 confirm=38
Cc1sc2ncnc(Oc3ccc(-n4ccnc4)cc3)c2c1C	23	53*	52*	-21	46	69*	61*	69*	48	53*	-5
Cc1ccc(Sc2ccc(NC(=O)CCl)cc2)c(C)c1	37	58*	39	.	37	59*	69*	78*	58*	.	43*
Cc1c2ccccc2c(C)c2c1ccc1ccccc12	.	65*	50*	-2	77*	84*	62*	.	.	47*	88*	tim23-1 confirm=80*
Cc1ccccc1OCCC(=O)OCC(=O)NC1CCCCC1	.	18	12	0	4	3	.	.	.	.	.
O=C(Nc1cccc(Cl)c1)C1CCCCC1	.	50*	25	4	66*	33	55*	38	38	.	.	tim23-1 confirm=69*
CCCCCCCCn1c(=O)c(C(=O)OC)c(N)c2ccccc21	-6	60*	36	.	64*	32	28	.	.	.	.	tim23-1 confirm=44*
O=C(NC(=S)NNC(=O)c1ccccc1O)c1cccs1	-4	59*	0	24	53*	51*	78*	70*	56*	.	47*	tim23-1 confirm=66*
Cc1cccc(NC(=O)CCCC(=O)OC(C)C(=O)c2ccccc2)c1 (stereo not given)	13	9	3	3	13	-4	.	.	.	.	.
Cn1c(CNc2ccc(Cl)cc2)nnc1SCC#N	-15	4	8	2	3	-3	.	.	.	.	.
Cc1ccc2c(c1)NC(=O)C(CC(=O)Nc1ccc(Br)c(C)c1)O2 (stereo not given)	14	18	-20	9	-9	-6	.	.	.	.	.
CCOc1ccccc1C(=O)Nc1cc(Cl)ccc1O	38	52*	62*	37	85*	59*	72*	66*	53*	54*	52*	tim23-1 confirm=8
O=[N+]([O-])c1ccccc1N=Nc1ccc(O)cc1	.	20	25	-2	45	14	.	.	.	.	.
SMILES	NALP1 inh	NLRP3 yeast inh	tim10-1 inh	PfHsp90 set2	tim23-1 inh	TIM10 inh	NALP3 yeast conf	Casp1-ASC yeast	NALP3 retest	tim10-1 conf	tim10 confirm	others
Cc1ccc(C)c(Oc2nnnn2-c2ccccc2)c1	3	-108	28	-40	30	27	-5	.	.	.	.
Cc1ccc2[nH]c3ccccc3c(=O)c2c1	10	53*	-24	36	59*	10	61*	61*	56*	.	.	tim23-1 confirm=50*
COc1c(OC(C)=O)c(=O)n2c3ccccc3c3ccnc1c32	.	71*	70*	-8	83*	73*	75*	26	64*	64*	80*	tim23-1 confirm=67*
CCN(CC(=O)Nc1ccc2c(c1)OCCO2)C(=O)CCc1ccccc1Cl	.	10	21	-4	36	12	.	.	.	.	.
Cc1ccsc1C(=O)OCC(=O)N1C(C)CCCC1C (stereo not given)	.	21	4	-2	11	-3	.	.	.	.	.
O=C(NC(=S)Nc1ccccc1F)C1CCCCC1	20	52*	40*	.	54*	31	72*	72*	63*	21	.	tim23-1 confirm=48*
CCn1nc(NS(=O)(=O)c2ccc(NC(C)=O)cc2)c2cc3cc(C)ccc3nc21	-2	13	1	-8	9	8	.	.	.	.	.
O=C(COc1ccccc1F)Nc1ccccc1C(=O)NC1CC1	.	13	18	2	27	3	.	.	.	.	.
Cc1nnsc1C(=O)NNS(=O)(=O)c1cc(C(F)(F)F)cc(C(F)(F)F)c1	19	-4	-4	17	0	-11	.	.	.	.	.
CN1CCSc2ccc(C(=O)Nc3cccc(F)c3)cc21	12	67*	-15	23	68*	47*	82*	.	.	.	51*	tim23-1 confirm=71*
O=C(Nc1nc2c(s1)CCCC2)c1cccs1	16	50*	44*	54	6	44*	55*	88*	72*	30*	12
